Rows were chosen to be rich in hits. Some 9.3% of all compounds tested hit in one or more screens of this group.
SMN2 splice enh: enhancers of SMN2 splice variant expression; hit rate 2.8% among 210,000; HEK293 SMN2-luciferase splicing reporter, luminescence, 30-36 h; AID 1458; Potency, µM (highest dose often 46.1 µM), without a hit: top-dose activity change, positive = activation, usual class: activators; also: % of control where 0% means no effect; nearly all actives have a fitted effect of over 55% in size
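HEK293 cells carry an SMN2 […]–luciferase reporter in which exon 7 inclusion puts luciferase in frame. Cells were plated 10-12 h before compound addition, then incubated 30-36 h at 37C. ONE-Glo luminescence was read; sodium butyrate at 4.5 mM final served as control.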
ELG1 genotoxic: inducers of genotoxicity in HEK293T ELG1-luciferase cells | HEK293T ELG1-luciferase reporter, luminescence, 16 h | Potency, µM (top dose mostly 46 µM), without a hit: at the highest dose activity change, positive = activation, most hits filed as activators | hit rate 1.3% among 330,000; also: % of control where 0% means no effect; nearly all actives have a fitted effect of over 60% in size
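HEK293T cells expressing luciferase-tagged ELG1 were exposed to compound or DMSO vehicle for 16 hr at 37 °C and 5% CO2. Luciferase activity was then measured with ONE-Glo after 30 min at room temperature.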
NPC1 prom act: activates the NPC1 promoter | AID 485313 | Huh7 NPC1 promoter luciferase reporter, 24 h | Potency, µM (highest dose often 9.22 µM), inactives show at the highest dose activation, actives largely listed as activators | hit rate 2.4% among 320,000; also: % of control where 0% means no effect; nearly all actives have a fitted effect of over 60% in size
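Stable NPC1-promoter luciferase Huh7 line; cpd (DMSO) 24 h, 37 °C, 5% CO2; Amplite luciferase reagent 10 min RT; luminescence readout. qHTS format.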
Rab9 promoter act: activates the Rab9 promoter; Potency, µM (titrated, usually from 9.22 µM), for the others: at the top dose activation, negative = inhibition, hits mostly activators; AID 485297; Huh7 Rab9 promoter-luciferase reporter, luminescence, 24 h; hit rate 2.8% among 320,000; also: % of control where 0% means no effect; nearly all actives have a fitted effect of over 60% in size
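Luciferase signal after 10 min detection reagent at ambient indicates Rab9 promoter upregulation; stably transfected Huh7 cells were treated 24 h with compound in DMSO at 37 °C, 5% CO2.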
ELG1 repair inh: ELG1-dependent DNA repair inhibition; Potency, µM (series often up to 46.1 µM), for the others: at the top dose activity change, negative = inhibition, most hits filed as inhibitors; HEK293T ELG1-luciferase reporter, luminescence, 16 h; DNA damage induced by 5-fluorouridine; AID 504467; hit rate 2.3% among 330,000; also: % is scaled to controls: 0 for no effect and ±100 for the full control effect; nearly all actives have a fitted effect of over 55% in size
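5-Fluorouridine DNA damage + compound/DMSO, 2,000 cells/well, 16 h, 37 °C/5% CO2. ONE-Glo, 30 min RT, luminescence. Readout = decrease in reporter signal.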
FLuc modulator: firefly luciferase modulation, counter-screen for miR-21 project | purified FLuc, Km substrates, luminescence inhibition | hit rate 6.9% among 360,000 | Potency, µM (highest dose often 57.5 µM), for inactives: top-dose activity change, negative = inhibition, usual class: inhibitors;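 also: plate controls were vehicle for no effect and reference inhibitor for full effect; nearly all actives have a fitted effect of over 55% in size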
Target sequence (P08659 whole entry, looked up): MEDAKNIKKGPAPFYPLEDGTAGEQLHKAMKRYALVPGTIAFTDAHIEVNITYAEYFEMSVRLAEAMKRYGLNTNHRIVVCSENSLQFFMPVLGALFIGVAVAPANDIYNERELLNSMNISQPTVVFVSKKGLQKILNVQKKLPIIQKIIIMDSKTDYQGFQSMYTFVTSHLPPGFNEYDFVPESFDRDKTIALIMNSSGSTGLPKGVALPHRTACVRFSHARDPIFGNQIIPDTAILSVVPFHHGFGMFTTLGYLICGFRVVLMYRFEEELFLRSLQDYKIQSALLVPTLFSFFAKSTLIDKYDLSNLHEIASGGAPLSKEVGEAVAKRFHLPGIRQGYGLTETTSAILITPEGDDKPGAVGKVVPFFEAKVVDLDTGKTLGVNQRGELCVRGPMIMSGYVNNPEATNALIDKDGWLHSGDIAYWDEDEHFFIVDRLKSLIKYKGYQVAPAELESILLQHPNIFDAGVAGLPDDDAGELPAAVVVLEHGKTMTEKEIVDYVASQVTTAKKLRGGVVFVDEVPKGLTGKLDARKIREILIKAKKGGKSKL
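Biochemical qHTS of compounds, final roughly 60 µM downward over six points, against 10 nM purified firefly luciferase using Km concentrations of substrates (10 uM D-luciferin, 10 uM ATP) in Tris acetate pH 7.5 buffer; luminescence output.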
The depositor's hits bear a star; ? = inconclusive; . = not tested or not shown; [ ] = remark or other dose. Calls follow the shape of the dose curve; as a rule, active = well fitted curve in the direction sought with a large enough effect; inconclusive = small, poorly fitted or top-dose-only effect, or another doubt; inactive = no such curve, though single readings can be large; an effect the other way counts as inactive or inconclusive. Potency is read from the fitted curve at half-maximal effect.

SMILES | SMN2 splice enh | ELG1 genotoxic | NPC1 prom act | Rab9 promoter act | ELG1 repair inh | FLuc modulator
CCOC(=O)c1c(NC(=S)Nc2ccc(OC)cc2)sc2c1CCC2 | -7% | 20% | -5% | -3% | 10% | -1%
COc1cc(O)c2c(=O)c3c(O[C@H]4O[C@@H](CO)[C@H](O)[C@@H](O)[C@@H]4O)ccc(O)c3oc2c1 | . | 1% | . | . | 8% | .
CN(C)S(=O)(=O)c1ccc(Cl)c(C(=O)OCC(=O)NC(=O)NC2CCCC2)c1 | . | -1% | -7% | -6% | 12% | -2%
Cc1nnc(N/N=C/c2ccc(-c3ccccc3F)o2)n1N | . | ? | 28% | ? | ? | 21µM*
CCN(Cc1nc2ccccc2c(=O)[nH]1)C(=O)COc1ccccc1Cc1ccccc1 | . | -7% | -5% | -9% | -13% | 1%
COc1ccc(C(=O)Nc2ccccc2C(=O)N/N=C/c2ccccn2)cc1OC | . | 21µM* | -8% | -14% | ? | 0.85µM*
CC(C)(C)c1ccc(C(=O)Nc2ccc(N3CCOCC3)cc2)cc1 | -25% | -9% | -2% | -8% | 18µM* | ?
O=c1c(Cl)c(N2CCOCC2)cnn1-c1nc2ccccc2[nH]1 | 11µM* | ? | 2.5µM* | 1.6µM* | ? | 11µM*
O=C(OCC(=O)N1CCCCCC1)c1ccccc1Br | . | ? | 2.2µM* | 1.8µM* | ? | 5.4µM*
O=C(COC(=O)/C=C/c1cccc(Cl)c1)Nc1ccccc1-c1ccccc1 | -3% | -1% | -3% | -6% | -6% | -1%
O=C(CSc1nnc(-c2ccccc2Cl)o1)N1CCCc2ccccc21 | 1% | . | . | . | . | 24µM*
CC(C)c1csc(CN2CCN(CCc3ccccc3)C(CCO)C2)n1 (stereo unspecified) | . | -2% | -1% | -8% | 16% | -4%
O=c1oc2ccccc2cc1O | -5% | . | . | . | . | .
Cc1c(S(=O)(=O)Nc2ccc(Br)cc2)c(=O)n(C)c(=O)n1C | . | 2% | -1% | -3% | -7% | -1%
O=C(Nc1ccc(S(=O)(=O)Nc2cnc3ccccc3n2)cc1)c1ccc(Br)o1 | -26% | -6% | 0% | -5% | -3% | 17µM*
Cn1nc(C(F)(F)F)c2cc(C(=O)Nc3ccc(F)cc3)sc21 | . | -5% | -2% | -17% | ? | -3%
O=C(N/N=C/c1ccccc1O)NC12CC3CC(CC(C3)C1)C2 | . | ? | ? | 6.3µM* | ? | 21µM*
C[C@@H]1OC(Nc2ccc(N=Nc3ccccc3)cc2)[C@H](O)[C@H](O)[C@H]1O (stereo partly specified) | . | 11% | ? | ? | 0% | 24µM*
Cc1cc(C)c2cc3c(N)c(C(=O)N4CCOCC4)sc3nc2c1 | . | 8% | ? | ? | 5% | 11µM*
COc1ccc(/C=c2\s/c(=C\C(=O)C(C)(C)C)[nH]c2=O)cc1O | . | -9% | -1% | -3% | ? | 24µM*
CCC(NC(=O)Cc1c(C)c2cc3c(cc2oc1=O)OC(C)(C)CC3)C(=O)O (stereo unspecified) | . | 10% | 3.2µM* | 2µM* | ? | 21µM*
CC(C)Cn1c(N)c(C(=O)COC(=O)c2ccccc2Cl)c(=O)n(C)c1=O | -11% | -10% | -5% | -6% | ? | -4%
COc1ccc(C(=O)NC(=O)Nc2cc(C)ccn2)cc1 | . | ? | 0.79µM* | 0.79µM* | ? | 0.19µM*
COC(=O)c1cccc(NC(=O)c2cccnc2)c1 | 4% | 1% | -1% | 4% | 25% | 1%
Cc1coc(C)c1C(=O)Nc1ccc2ccccc2c1 | . | ? | 3.5µM* | 2.8µM* | ? | 11µM*
SMILES | SMN2 splice enh | ELG1 genotoxic | NPC1 prom act | Rab9 promoter act | ELG1 repair inh | FLuc modulator
COc1ccc(CN(C(=O)c2cc3ccccc3oc2=O)C2CCS(=O)(=O)C2)cc1 (stereo unspecified) | -7% | 7% | -4% | 3% | 26% | -13%
CCOc1cc(/C=C2\N=C3CCCCCN3C2=O)ccc1O | ? | ? | 0% | ? | ? | ?
Cc1cc(N2CCOCC2)n2nc(C(F)(F)F)c(-c3ccccc3)c2n1 | . | -3% | -5% | -5% | -3% | 7%
CC(Cl)c1cc(-c2ncc(C(F)(F)F)cc2Cl)no1 (stereo unspecified) | 7% | 7% | -2% | 2% | -14% | ?
COc1cccc(C(=O)Nc2cc(C(=O)NCc3ccc(C)cc3)ccc2N2CCC3(CC2)CC(c2ccccc2)=NO3)c1 | . | -2% | -8% | 0% | -1% | ?
c1ccc(C2[C@H]3CN(Cc4cccnc4)[C@H](c4ccccc4)C34CC2(c2cccnc2)C4)cc1 (stereo partly specified) | -23% | -4% | -5% | -3% | -13% | -1%
O=C(O)c1ccc(Nc2nc3c(s2)CCCC3)cc1 | 0.63µM* | ? | -28% | 0.04µM* | ? | 0.3µM*
Oc1ccccc1/C=C/c1noc(-c2ccccc2O)n1 | ? | 5.8µM* | ? | 14% | ? | 1.9µM*
COc1ccccc1OCC(=O)Nc1cccc(-c2nnc(-c3ccco3)o2)c1 | 18µM* | -7% | 29% | 15% | ? | 12µM*
COc1ccc(-c2csc(N(CCCN(C)C)C(=O)c3cc(OC)c(OC)c(OC)c3)n2)cc1 | . | -7% | 0% | -2% | -26% | 8%
O=C(Nc1cccc(-n2cccn2)c1)C1CCCN(Cc2cc3ccccc3[nH]2)C1 (stereo unspecified) | . | -5% | 3% | -5% | ? | ?
Cc1cccc(/C(N)=N/OC(=O)c2ccco2)c1 | 16µM* | 2.3µM* | ? | ? | ? | 1.9µM*
Nc1cc(Cl)ccc1Oc1ccc2ccccc2c1 | 6% | ? | 21% | 18% | ? | ?
Cc1[nH]c2ccccc2c1C1=NNC(=Nc2ccc(F)cc2)SC1 | -38% | -13% | 0% | -3% | ? | -5%
COc1ccc(-c2ccc3c(N)c(C(=O)NCc4ccc(Cl)cc4)sc3n2)cc1 | 11µM* | . | . | . | . | 7%

Screens as filed in PubChem BioAssay.
